Results published in the supplement of paper PMC13380429.

What follows are molecules tested on Vero E6 infected with SARS-CoV-2 (assay: inhibition of SARS-CoV-2 cytopathic effect; higher = more antiviral protection, active = above 15). Settings: 1 nM; 48 h.

Row | Structure (SMILES) | inhibition of SARS-CoV-2 cytopathic effect
1 | Cc1c(C(=O)NN2CCOCC2)nn(-c2ccc(Cl)cc2Cl)c1-c1ccc(I)cc1 | 0.53% (inactive)
2 | CN(C)CCn1cc(S(=O)(=O)c2cccc(F)c2)c2cccnc21 | 5.3% (inactive)
3 | CCOC(=O)c1ccccc1OC(N)=O [ethyl-2-(carbamoyloxy)benzoate] | -8.28% (inactive)
4 | O=C(O)Cc1sc(-c2ccccc2)nc1-c1ccc(Cl)cc1 [fentiazac] | -0.18% (inactive)
5 | O.O.O.O.O=C([O-])CC(O)(CC(=O)[O-])C(=O)[O-].[Li+].[Li+].[Li+] [lithium-citrate] | 0.34% (inactive)
6 | COc1ccnc2[nH]cc(C(=O)C(=O)N3CCN(C(=O)c4ccccc4)C[C@H]3C)c12 | 1.91% (inactive)
7 | Cc1cc(SCc2sc(-c3ccc(C(F)(F)F)c(F)c3)nc2C)ccc1OCC(=O)O | 0.88% (inactive)
8 | CCC(=O)[C@@]1(C)[C@H](C)C[C@H]2[C@@H]3CCC4=CC(=O)C=C[C@]4(C)[C@H]3[C@@H](O)C[C@@]21C [rimexolone] | -1.78% (inactive)
9 | Cn1ccc2cc(NC(=O)Nc3cccnc3)ccc21 | -1.98% (inactive)
10 | C[S+](CC[C@H](N)C(=O)O)C[C@H]1O[C@@H](n2cnc3c(N)ncnc32)[C@H](O)[C@@H]1O (stereo partly specified) [ademetionine] | -2.98% (inactive)
11 | CCN(CC)C(=O)[C@@]1(c2ccccc2)C[C@H]1CN [milnacipran] | -4.3% (inactive)
12 | COc1cc2c(Oc3ccc(NC(=O)C4(C(=O)Nc5ccc(F)cc5)CC4)cc3F)ccnc2cc1OCCCN1CCOCC1 [foretinib] | -0.07% (inactive)
13 | O=c1sn(-c2cccc3ccccc23)c(=O)n1Cc1ccccc1 [tideglusib] | -1.59% (inactive)
14 | CCC(=O)N1CCOc2c(cc(-c3ccc(OC)c(OC)c3)cc2OC[C@H]2CCCN(C)C2)C1 | 1.79% (inactive)
15 | COCC1(CO)C(=O)C2CCN1CC2 (stereo unspecified) | -1.69% (inactive)
16 | C[C@@H]1CC[C@@]2(OC1)O[C@H]1C[C@H]3[C@@H]4CC=C5C[C@@H](O[C@@H]6O[C@H](CO)[C@@H](O[C@@H]7O[C@@H](C)[C@H](O)[C@@H](O)[C@H]7O)[C@H](O)[C@H]6O[C@@H]6O[C@@H](C)[C@H](O)[C@@H](O)[C@H]6O)CC[C@]5(C)[C@H]4CC[C@]3(C)[C@H]1[C@@H]2C [dioscin] | -2.63% (inactive)

Row | Structure (SMILES) | inhibition of SARS-CoV-2 cytopathic effect
17 | CS(=O)(=O)c1cc(F)cc2c3c(n(Cc4ccc(Cl)cc4)c12)[C@@H](CC(=O)O)CC3 [laropiprant] | 0.24% (inactive)
18 | CCC(=O)NS(=O)(=O)c1ccc(-c2c(-c3ccccc3)noc2C)cc1 [parecoxib] | -0.31% (inactive)
19 | C[C@H](CCC(=O)O)[C@H]1CC[C@H]2[C@@H]3CC[C@@H]4C[C@H](O)CC[C@]4(C)[C@H]3CC[C@]12C [lithocholic-acid] | -0.57% (inactive)
20 | CCOc1cn(-c2ccc(F)cc2C)nc1C(=O)Nc1ccc(Oc2ccnc3cc(OC)c(OC)cc23)c(F)c1 | -0.58% (inactive)
21 | CCC(C/C=C/c1ccccc1)(c1ccccc1)N(C)CC1CC1 (stereo unspecified) [igmesine] | -0.08% (inactive)
22 | c1ccc2c(c1)[I+]c1ccccc1-2 [diphenyleneiodonium] | 0.63% (inactive)
23 | Cc1c(C(=O)N2CCOc3ccc(-c4ccc(N)nc4)cc3C2)ccc(S(C)(=O)=O)c1F | -2.79% (inactive)
24 | CCOC(=O)NNc1ccc(N(CC)CC(C)O)nn1 (stereo unspecified) [cadralazine] | -0.85% (inactive)
25 | Cn1cc(-c2ccc3nnc(Sc4ccc5ncccc5c4)n3n2)cn1 | 0.46% (inactive)
26 | COc1ccccc1C(=O)Nc1cccc(NC(=O)c2cccc(C)c2)c1 | 1.89% (inactive)
27 | CCO[C@@H](Cc1ccc(OCCc2ccc(OS(C)(=O)=O)cc2)cc1)C(=O)O [tesaglitazar] | -2.83% (inactive)
28 | CC1=C(/C=C/C(=C/C=C/C(C)=C/C(=O)O)c2ccc(C)cc2)C(C)(C)CCC1 | 0.94% (inactive)
29 | CS(=O)(=O)n1cc2c(n1)CN([C@H]1CO[C@H](c3cc(F)ccc3F)[C@@H](N)C1)C2 [omarigliptin] | -0.75% (inactive)
30 | O=C(O)c1nn(Cc2ccc(Cl)cc2Cl)c2ccccc12 [lonidamine] | -0.69% (inactive)
31 | Cc1nc(-c2ccc(OCC(C)C)c(C#N)c2)sc1C(=O)O [febuxostat] | -0.9% (inactive)
